Compounds with a hit are over-represented: about 5.4% of the library has one in this group of screens.
p53 reactivator: qHTS assay for re-activators of p53 using a Luc reporter. H1299 p53-A138V BP100-luciferase reporter, luminescence, 24 h. Potency, µM (series often up to 92.2 µM), for the others: top-dose activity change, positive = activation, most hits filed as activators. 320,000 tested, 0.063% active; also: potency is read from the fitted curve at half-maximal effect; % of control where 0% means no effect; nearly all actives have a fitted effect of over 45% in size
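H1299 (p53-null), stable ts p53-A138V + BP100-Luc; 1000 cells/well, Opti-MEM/10% FBS; cpd 4 pt, 1:5; 24 h, 37 deg C, 5% CO2; detection reagent 10 min RT; luminescence.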
VP16 counter: VP16 counterscreen qHTS for inhibitors of ROR gamma transcriptional activity; Drosophila S2 Gal4-VP16 UAS-luciferase, luminescence, 20 h; Potency, µM (titrated, usually from 53.6 µM), for inactives: top-dose activity, negative = inhibition, actives largely listed as inhibitors; 310,000 tested, 3.5% active;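 also: Gal4-VP16 expression switched on by copper sulfate through the metallothionein promoter; potency is read from the fitted curve at half-maximal effect; % is scaled to controls: 0 for no effect and ±100 for the full control effect; nearly all actives have a fitted effect of over 50% in size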
RORgamma inh: qHTS for inhibitors of ROR gamma transcriptional activity; Drosophila S2 Gal4-RORgamma UAS-luciferase reporter, 20 h; 310,000 tested, 5.4% active; Potency, µM (highest dose often 53.6 µM), inactives show at the top dose activity change, negative = inhibition, hits mostly inhibitors; Nuclear receptor ROR-gamma (Mus musculus), P51450; AID 2551, 2010; also: potency is read from the fitted curve at half-maximal effect; % is scaled to controls: 0 for no effect and ±100 for the full control effect; nearly all actives have a fitted effect of over 60% in size
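Luminescence from a UAS-regulated Photinus luciferase reporter in stably transfected Drosophila Schneider cells is measured; decreased signal marks ROR gamma inhibition. Fusion expression is induced by 700 uM copper sulfate for 20 hr.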
Six1-Eya2 blk: qHTS Assay for Inhibitors of the Six1/Eya2 Interaction. 360,000 tested, 0.56% active. AID 651725, 2012. AlphaScreen GST-Six1/His-Eya2 binding, biochemical; active compounds read low. activity change, % (test concentration not listed). Homeobox protein SIX1 (Homo sapiens) + Protein phosphatase EYA2 (Homo sapiens), …; in the data active = activity change below about -65%; inconclusive = mostly about -30% to -63%; also: % is scaled to controls: 0 for no effect and ±100 for the full control effect
Target sequence (O00167 whole entry, looked up): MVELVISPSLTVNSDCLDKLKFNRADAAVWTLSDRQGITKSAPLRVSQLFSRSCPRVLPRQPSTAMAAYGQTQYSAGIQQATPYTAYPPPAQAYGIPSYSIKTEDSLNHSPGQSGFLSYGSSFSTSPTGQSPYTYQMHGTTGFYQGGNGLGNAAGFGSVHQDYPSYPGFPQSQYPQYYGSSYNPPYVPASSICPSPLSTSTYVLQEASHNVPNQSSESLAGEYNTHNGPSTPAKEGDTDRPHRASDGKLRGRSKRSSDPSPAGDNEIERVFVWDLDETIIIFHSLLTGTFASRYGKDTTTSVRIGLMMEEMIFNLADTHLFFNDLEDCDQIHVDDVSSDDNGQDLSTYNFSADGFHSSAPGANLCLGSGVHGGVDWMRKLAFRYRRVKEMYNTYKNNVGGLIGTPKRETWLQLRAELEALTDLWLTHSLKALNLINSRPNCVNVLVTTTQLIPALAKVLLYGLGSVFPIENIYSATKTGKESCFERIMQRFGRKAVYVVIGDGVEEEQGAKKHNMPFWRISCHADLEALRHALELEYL
Target sequence (Q15475 whole entry, looked up): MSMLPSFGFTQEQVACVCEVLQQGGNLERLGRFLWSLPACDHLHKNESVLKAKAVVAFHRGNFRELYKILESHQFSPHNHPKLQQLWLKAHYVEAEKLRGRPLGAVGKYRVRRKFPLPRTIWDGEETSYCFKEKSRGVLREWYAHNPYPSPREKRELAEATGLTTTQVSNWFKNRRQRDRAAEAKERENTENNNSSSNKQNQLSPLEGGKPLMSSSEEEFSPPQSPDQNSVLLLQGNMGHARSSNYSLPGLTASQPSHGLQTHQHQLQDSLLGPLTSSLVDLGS
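Homogeneous AlphaScreen proximity assay pairing GST-Six1 with His-tagged Eya2 (added as 5X mix: 250 nM and 500 nM) in 50 mM Tris pH 8.0, 300 mM NaCl, 1 mM TCEP. Glutathione donor and nickel acceptor beads; 1 h, 37 °C, dark.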
CtBP-E1A blk: qHTS Assay for Inhibitors of the CtBP/E1A Interaction; CtBP / adenovirus E1A interaction (AlphaScreen); AlphaScreen GST-E1A/His-CtBP binding, 1536-well; active compounds read low; activity change, % (concentration not given with the values); 340,000 tested, 0.49% active; in the data active = activity change below about -65%; inconclusive = mostly about -30% to -63%; also: % is scaled to controls: 0 for no effect and ±100 for the full control effect
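Protein mix (5X: 125 nM each GST-E1A, His-CtBP) was incubated with pinned compound 2 h at 37 deg C in dark, in 50 mM Tris pH 8.0 buffer with 300 mM NaCl. Glutathione donor and nickel acceptor beads followed; AlphaScreen signal read after 1 h.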
An asterisk follows results filed as active; ? = inconclusive; · = not tested or not shown; [ ] = another dose, or the depositor's remark. Unless noted, calls follow the shape of the dose curve; as a rule, active = well fitted curve in the direction sought with a large enough effect; inconclusive = small, poorly fitted or top-dose-only effect, or another doubt; inactive = no such curve, though single readings can be large; an effect the other way counts as inactive or inconclusive.

SMILES	p53 reactivator	VP16 counter	RORgamma inh	Six1-Eya2 blk	CtBP-E1A blk
Cc1ccccc1/C=c1\s/c(=C\C(=O)C(C)(C)C)[nH]c1=O	17%	0.89µM*	?	?	-14
Cc1nc(N2CCC(C)CC2)c2oc3ccccc3c2n1	5%	?	13µM*	7	4
CCCCn1nc(C(=O)Nc2nc3c(s2)CCCC3)c2ccccc2c1=O	-3%	?	11µM*	3	·
N/C(=N\OC(=O)c1ccc2c(c1)OCO2)c1cccc([N+](=O)[O-])c1	1%	-21%	-2%	?	-16
Cc1ccccc1C(=O)NC(=S)Nc1sc2c(c1C#N)CCC(C)C2 (stereo unspecified)	6%	?	7.9µM*	-5	-6
S=C(NCCSCc1ccc(Cl)cc1Cl)Nc1ccccc1	-6%	4µM*	3.2µM*	-1	-8
CCN(CC)CCNC(=O)c1ccc2c(=O)n(C3CCCC3)c(=S)[nH]c2c1	18%	1%	-37%	-13	-20
CCC/C(=N/NC(=O)c1cccc(Cl)c1)c1ccccc1	8%	?	13µM*	1	2
OCCNCc1ccc(OCc2ccc(Cl)cc2Cl)cc1	-4%	-2%[10 µM]	13µM*	8	-20
Cc1cc(N(C)C)ccc1N=Nc1ccc2ncccc2c1	?	-12%	-41%	-83*	·
COc1ccc(-n2c(=O)c(C)nc3cnc(OC)nc32)cc1	·	-14%	0%	·	·
CSc1nccc(N2CCN(c3ccc(F)cc3)CC2)n1	-7%	13µM*	?	-7	2
COc1cccc(NC(=S)N(CCCN2CCCC2)Cc2cccn2Cc2ccc(Cl)cc2)c1	18%	?	?	-22	-20
CC(=O)OC[C@@H]1O[C@H](CCO/N=C(\C)CCN2CCc3nc(-c4ccccc4)c(-c4ccccc4)cc3C2)C=C[C@@H]1OC(C)=O	·	5%[10 µM]	-9%[10 µM]	·	·
Cc1c(CCOC(=O)c2cc([N+](=O)[O-])cc([N+](=O)[O-])c2)sc[n+]1CC(=O)c1ccc(Br)cc1	-8%	0%	4µM*	-7	-16
Cn1c(SC(C(=O)Nc2ccc(F)cc2)c2ccccc2)nc2ccccc21 (stereo unspecified)	26%	?	11µM*	-9	·
CCn1cc(C(=O)O)c(=O)c2cnc(N3CCN(C(=S)NC(=O)c4ccc(F)c(F)c4)CC3)nc21	-1%	?	2.5µM*	-7	3
Nc1cc(SCc2ccc(Cl)cc2Cl)ncn1	·	·	·	-2	11
NC(c1csc(Nc2cc(Oc3ccccc3)ncn2)n1)C1CCCCC1 (stereo unspecified)	·	·	·	-13	-12
CCN1CCN(CCCN(Cc2ccco2)C(=S)Nc2ccccc2Cl)CC1	3%	-12%[10 µM]	14%	-2	-2
Cc1ccc(O)c(C(=O)CC(=O)c2ccc(Cl)cc2)c1	?	5µM*	3.5µM*	-16	-18
CCCCn1c(SC(C)C(=O)NCC2CCCO2)nc2cc(C(=O)OC)ccc2c1=O (stereo unspecified)	-3%	·	·	3	0
CCCCCCn1cnc2c(oc3nc4c(cc32)CCCC4)c1=O	?	5%	?	-3	-24
O=[N+]([O-])c1ccc(-c2cnc(SCc3ccccc3Cl)[nH]2)cc1	?	-3%	?	-26	-17
CC(C)N(Cc1ccccc1)C(=S)NC(=O)C1(C)CC1(Cl)Cl (stereo unspecified)	-2%	2.5µM*	0.56µM*	-3	0
SMILES	p53 reactivator	VP16 counter	RORgamma inh	Six1-Eya2 blk	CtBP-E1A blk
CC1=NN(C(=O)Cc2ccccc2)C(O)(c2ccccc2)C1 (stereo unspecified)	-2%	3%	13%	22	4
Cc1cccc(NC(=S)N(CCCN2CCOCC2)Cc2cn(C)c3ccccc23)c1	-3%	-22%	11µM*	2	-3
Cc1ccc(C)c(S(=O)(=O)NCc2ccncc2)c1	-1%	?	?	3	4
COc1ccc(NC(=S)/N=C(\N)Nc2nc(C)c3ccccc3n2)cc1	6%	4.5µM*	1µM*	?	-26
COc1cc(/C=N/Nc2nc(=O)[nH]nc2C)cc([N+](=O)[O-])c1O	7%	-4%	-47%	?	·
COc1ncc2nc(-c3cn(C)c4ccccc34)c(=O)n(CCc3ccccc3)c2n1	·	2%	-1%	·	·
CCCSCCCNC(=O)c1ccc(NC(=O)C2=CSCCO2)cc1	2%	8%	14%	-1	-8
COc1ccccc1CNc1ncnc2ccc(-c3ccccc3OC)cc12	·	22µM*	?	·	·
Cc1ccc(OCC(=O)N/N=C\c2ccc(O)c([N+](=O)[O-])c2)c([N+](=O)[O-])c1	2%	20%	20%	-8	-16
CC1=NN(c2ccccc2)C(=O)C1N=Nc1cccc(O)c1 (stereo unspecified)	?	?	?	-30	?
Cc1ccc(N2C(=O)CSC2c2cccnc2)c(Cl)c1 (stereo unspecified)	-4%	?	-33%	22	5
Cc1ccc(F)cc1NC(=O)COC(=O)C1CCN(c2ccc(C(F)(F)F)cn2)CC1	7%	·	·	7	3
Cc1ccccc1Cn1c(C)c(C(=O)NCc2ccc(Cl)c(Cl)c2)sc1=O	·	·	·	-9	-8
CC1=CC(=O)N(c2ccn(C)n2)C1=O	7%	13µM*	14µM*	0	-5
O=C(N/N=C/c1ccc(-c2cccc([N+](=O)[O-])c2)o1)c1ccc([N+](=O)[O-])cc1	-2%	5µM*	2.5µM*	-18	8
CCOC(=O)N1CCN(C(=O)CSc2ccc(-c3cccnc3)nn2)CC1	10%	7%	-8%	·	·
CC(C)COc1ccc(C(=O)OCCN2CCCCC2)cc1	5%	-11%	19%	-9	3
CCc1nc2ccccc2c(=O)n1/N=C/c1ccc(Cl)cc1	·	·	·	5	10
COc1ccc(NC(=S)NCCc2c(C)[nH]c3ccc(OC)cc23)cc1	-2%	?	5.6µM*	-22	-24
O=C(N/N=C/c1ccc(N2CCOCC2)s1)c1ccccc1Cl	-1%	?	7.9µM*	-2	-5
CCOC(=O)/C(=N/Nc1ccccc1)Sc1nnc(CCc2ccccc2)n1-c1ccccc1	4%	7.1µM*	4.5µM*	14	-5
Cc1ccc(/C=N/NC(=O)c2nnn(-c3nonc3N)c2-c2ccc3c(c2)OCO3)s1	-9%	7.9µM*	7.1µM*	-11	-9
O=C(NNC(=O)c1ccccc1[N+](=O)[O-])c1ccccn1	11%	2%	-40%	-77*	2

Bioassay records (PubChem BioAssay)
